# High-throughput results: PubChem, National Center for Advancing Translational Sciences (NCATS)
# D2 PAM-1 = Beta-Arrestin HTS for Positive Allosteric Modulators of the Human D2 Dopamine Receptor: Potentiators; D(2) dopamine receptor (Homo sapiens), P14416; DiscoveRx D2 beta-arrestin cells, luminescence, 90 min; 100% = 57 uM dopamine signal; potentiation, % (no concentration beside the values); 0.23% of 360,000 active; in the data active means potentiation above about 50%
# Target sequence (P14416 whole entry, looked up): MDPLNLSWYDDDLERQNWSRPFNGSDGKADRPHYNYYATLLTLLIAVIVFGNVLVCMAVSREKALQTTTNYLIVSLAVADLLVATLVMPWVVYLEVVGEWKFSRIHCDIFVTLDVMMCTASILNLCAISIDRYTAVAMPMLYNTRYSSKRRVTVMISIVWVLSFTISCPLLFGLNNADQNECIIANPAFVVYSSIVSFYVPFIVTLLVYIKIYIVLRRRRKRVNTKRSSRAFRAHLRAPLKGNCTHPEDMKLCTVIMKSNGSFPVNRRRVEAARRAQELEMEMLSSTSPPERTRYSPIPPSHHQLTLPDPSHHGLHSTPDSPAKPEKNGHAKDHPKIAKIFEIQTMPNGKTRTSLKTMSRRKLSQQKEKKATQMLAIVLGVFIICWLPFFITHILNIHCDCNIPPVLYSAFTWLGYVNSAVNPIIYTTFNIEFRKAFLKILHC
#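 PathHunter beta-arrestin assay in DiscoveRx D2 cells. Compounds were added with an EC20 of dopamine (50 nM final) for 90 min at 37 deg C. Luminescence was read 1 h after detection reagent, with 57 uM dopamine as the EC100 control.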
# D2 PAM-2 = HTS Assay for Positive Allosteric Modulators of the Human D2 Dopamine Receptor: Primary Screen for Potentiators; HEK293 T-REx D2, calcium flux, EC20 dopamine potentiation; potentiation, % at 10 µM; 0.34% of 340,000 active; AID 485347, 2010;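 active means potentiation over 3 SD above the plate norm, cut at about 30% in these data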; further: 0% is about no effect
#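 Primary screen. Calcium kinetics in induced HEK293 T-REx D2 cells: compound pre-addition 180 s, EC20 dopamine, 180 s more.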
# D2 ag-1 = Beta-Arrestin HTS for Positive Allosteric Modulators of the Human D2 Dopamine Receptor: Agonists; D(2) dopamine receptor (Homo sapiens), P14416; DiscoveRx PathHunter D2 beta-arrestin, luminescence, 90 min; 100% = 57 uM dopamine signal; activation, % (no concentration beside the values); 0.084% of 360,000 active; in the data active means activation above about 40%
#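 DiscoveRx PathHunter D2 beta-arrestin cells (2,100/well) attached overnight, then compound-stimulated 90 min at 37 C in HBSS/10 mM HEPES/0.1% Tween-20 buffer; beta-galactosidase complementation read by luminescence after 1 h at ambient temperature. Dopamine 57 uM final (EC100) as control.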
# D2 ag-2 = HTS Assay for Allosteric Agonists of the Human D2 Dopamine Receptor: Primary Screen for Agonists | HEK293 T-REx D2 cells, calcium flux agonist mode | 0.53% of 340,000 active | activation, % at 2 µM | D(2) dopamine receptor (Homo sapiens), P14416;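 active means activation over 3 SD above normal in the single-dose calcium agonist read, cut at about 30% in these data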; further: 0% is about no effect
#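 Calcium-flux readout, 1 cycle/sec over 180 s following compound pin transfer, in inducible HEK293 Trex D2 cells (force-coupled); dopamine controls included. Positive calcium responses during this window marked compounds as potential agonists.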
# D2 antag = HTS Assay for Allosteric Antagonists of the Human D2 Dopamine Receptor: Primary Screen for Antagonists; AID 485344, 2010; inhibition, % at 10 µM; 2% of 340,000 active; HEK293 TREx D2 cells, calcium flux, dopamine EC80; D(2) dopamine receptor (Homo sapiens), P14416; in the data active means inhibition above about 30%; inactive means below that, where a call was filed; further: 0% is about no effect
#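 Overnight-induced (tetracycline, 30 C) HEK293 T-REx cells carrying force-coupled D2 receive a no-wash calcium dye, then compound, then EC80 dopamine at 180 s; signals are read kinetically throughout.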
# * hit, by the source's call; ? = inconclusive; / = not tested or not shown. The list is not random: actives were taken first. Their share in the collection is about 2.4%.
SMILES,D2 PAM-1,D2 PAM-2,D2 ag-1,D2 ag-2,D2 antag
Cc1cc(Cl)ccc1NC(=O)CN1CCN(C(=O)c2ccco2)CC1,4,4,2,1,4
COc1ccc(NC(=O)c2cc(-c3ccco3)on2)cc1,-5,-8,-1,0,-12
O/C=c1\ccc2cccc3nc(C(F)(F)F)nc1c23,15,-1,4,3,-20
CCOc1ccc(-c2cn3c(n2)sc2cc(C(=O)NCCC4=CCCCC4)ccc23)cc1,/,4,/,0,/
Cc1ccc(Cl)cc1N1CCN(C(=O)Cc2c(C(=O)O)c(C)cn2C)CC1,/,11,/,1,/
CCc1ccc2c(CN3CCc4cc(OC)c(OC)cc4C3)cc(=O)oc2c1,-18,-26,0,26,32*
Brc1ccc(-c2cn3c(n2)CCc2ccc4cccnc4c2-3)cc1,-12,32*,3,-1,-6
O=C(CNC1CCN(Cc2ccccc2)CC1)Nc1ccc(S(=O)(=O)N2CCCCC2)cc1,-25,-29,-3,0,37*
Cc1nc([N+](=O)[O-])c(Br)n1CC(=O)c1ccc(F)cc1,4,8,-1,1,34*
O=C(CN1CCN(C2CCCCC2)CC1)c1c[nH]c2ccccc12,-31,-24,-2,1,42*
Cc1ccc(C(=O)c2coc3c2C(=O)C(=O)c2ccccc2-3)cc1,64*,7,?,-1,-3
CCCN(C(=O)c1c(-c2ccccc2)noc1C)c1c(N)n(Cc2ccccc2)c(=O)[nH]c1=O,-2,-3,0,-1,65*
COc1cc(C(=O)OCCn2c(=O)c3c(ncn3CCN(C)C)n(C)c2=O)cc(OC)c1OC,-11,5,-2,-2,34*
CC(C)CC(OC(=O)c1nsc(Cl)c1Cl)C(=O)NC1CCCC1 (stereo not given),-3,1,-3,-1,69*
N/C(=N\OC(=O)c1ccc(Cl)c([N+](=O)[O-])c1)c1ccccn1,?,36*,10,5,6
CCOC(=O)c1sc(-c2ccccc2)nc1C,1,2,1,1,0
COc1ccc(Cl)cc1NC(=O)c1noc2c1CCCC2,-4,18,-6,1,31*
COc1ccc(/C=C/c2onc(C)c2S(=O)(=O)N2CCC(C(=O)N3CCCCCC3)CC2)cc1,-20,34*,-4,0,-8
OC(COc1cccc2ccccc12)CN1CCCC1 (stereo not given),-11,73*,-1,0,-5
CCN1C(=O)c2ccccc2S(=O)c2ccc(C(=O)NCc3ccc(OC)cc3)cc21 (stereo not given),-3,-22,0,-1,81*
CCCCCOc1ccc(/C=C/C(=O)Nc2sc(C(C)=O)c(C)c2C(=O)OCC)cc1OC,/,1,/,/,/
COCCCn1c(SCc2nnc(-c3ccccc3)o2)nc2sc3c(c2c1=O)CCC3,1,33*,-1,1,-3
COC(=O)COc1ccc(NC(=O)Cn2nc(-c3ccccc3)c3ccccc3c2=O)cc1,-5,7,4,0,-3
Cc1ccc(-n2ncc3c(=O)[nH]c(SCC(=O)NCC4CCCO4)nc32)cc1 (stereo not given),-2,/,0,/,/
O=C(Cn1ccc(=O)[nH]c1=O)c1ccc([N+](=O)[O-])o1,6,/,47*,/,/
SMILES,D2 PAM-1,D2 PAM-2,D2 ag-1,D2 ag-2,D2 antag
CCC(=O)N1CCc2cc(S(=O)(=O)CCC(=O)NCc3ccc(C)cc3)ccc21,-10,-5,0,0,0
O=C(O)c1cccc(NC(=O)c2cccc(S(=O)(=O)Nc3cccc(F)c3)c2)c1,/,-22,/,-4,/
COc1ccc(-n2c(Cc3ccccc3)nnc2SCc2nc(-c3cccs3)no2)cc1,/,-13,/,1,/
Cc1cccc(C)c1Nc1nnc(SCC(=O)NC2CCS(=O)(=O)C2)s1 (stereo not given),6,-13,3,1,27
O=C(COC(=O)c1ccc(F)cc1F)NC1CC1,-3,2,-3,0,31*
CC1CCC(NC(=O)CSc2nncs2)CC1 (stereo not given),3,-3,-2,0,4
CCn1c(=O)c2sccc2n2c(CCC(=O)N3CCN(c4ccccc4OC)CC3)nnc12,/,17,/,-1,/
CCOc1cc(CNC(=O)c2cc(-c3ccc(Cl)s3)nc3ccccc23)ccc1OC,/,-4,/,0,/
OC(CN1CCN(Cc2ccc3c(c2)OCO3)CC1)c1c[nH]c2ccccc12 (stereo not given),-15,-31,-1,0,-1
CCc1ccc2[nH]c(=O)c(C(c3nnnn3Cc3ccccc3)N3CCOCC3)cc2c1 (stereo not given),1,-6,1,0,36*
COc1cc(CN2CCCC(CO)(Cc3ccccc3F)C2)ccc1O (stereo not given),-5,-6,-5,0,14
C/C(=N\Nc1ncnc2sc(C)c(C)c12)c1ccccn1,20,10,-4,46*,-19
O=C1CCC(C(=O)N2CCN(c3ccc(F)cc3)CC2)CN1CC1CCCCC1 (stereo not given),-11,1,-4,-1,-1
CC(C)N1C(=O)c2ccccc2C1C(=O)NC1CCCCCC1 (stereo not given),5,31*,-2,-2,-12
Cc1nn(CC(C)C)c(=S)[nH]c1=O,-15,14,-4,0,32*
COc1cc(C(=O)Nc2ccc3[nH]c(=O)sc3c2)cc(OC)c1OC,/,9,/,2,/
CCCn1c(N)c(N(CCOC)C(=O)c2ccccc2)c(=O)[nH]c1=O,-1,-11,-1,1,55*
N#Cc1ccccc1NC(=O)COC(=O)COc1ccccc1[N+](=O)[O-],-1,4,0,0,-17
COc1cc(/C=N\NC(=O)c2ccc(C)nc2)ccc1OC(=O)c1ccc2c(c1)OCO2,-5,/,-6,-1,-19
CN(CCNC(=O)c1ccc(/C=N/O)nc1)Cc1ccccc1,-36,-26,-6,1,61*
O=C(C1COc2ccccc2O1)N1CCCC1 (stereo not given),-8,-3,-3,1,-6
CC1=C(C(=O)OCc2ccccc2)C(c2ccccc2Br)NC(=O)N1 (stereo not given),?,1,97*,1,0
CCOC(=O)C1=NN(C(=O)c2ccc(C)cc2)C(O)(c2ccc(Cl)cc2)C1 (stereo not given),-14,-3,-4,31*,22
O=C(c1ccc(Oc2ccccc2)cc1)c1nc2c(n1O)CCCC2,1,4,5,0,31*
